Laboratory results as given in the supplement of paper PMC12669032.

These compounds were tested on Akkermansia muciniphila (assay: growth AUC relative to DMSO control (median of replicates) (fraction); higher = more growth (less inhibition), active = hit call of the paper). Settings: 20 µM; 24 h;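 active = AUC reduced over 20% with Padj below 0.05 in at least 2 of 3 replicates; inactive = otherwise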.
Procedure, shortened: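 In round-bottom 96-well plates sealed with pierced gas-permeable seals, gut bacterial monocultures in mGAM were grown anaerobically at 37 °C from OD600 0.05 with 20 µM compound (1% DMSO). OD600 readings were taken hourly for 24 h, and the minimum OD was set to 0. Area under the growth curve was then normalised to the plate median of solvent-only wells, or to row and column medians on the industrial chemical plate. The value given is the median of three biological replicates grown on separate days.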

Growth AUC, inactive:
CC(C)c1cccc2c(=O)c3ccccc3sc12 1.1
CP(=O)(O)CCC(=O)O 0.928
ClC(COCC(Cl)C(Cl)(Cl)Cl)C(Cl)(Cl)Cl (stereo not drawn) 0.875
CCc1cccc(C)c1N(C(=O)CS(=O)(=O)[O-])C(C)COC.[Na+] (stereo not drawn) 1.08
COCC(=O)N(c1c(C)cccc1C(=O)O)C(C)C(=O)O (stereo not drawn) 0.834
COC(=O)C(C)Oc1ccc(Oc2ccc(C(F)(F)F)cn2)cc1 (stereo not drawn) 1.14
O=S(Cc1ccc(Cl)cc1)c1ccc(Cl)cc1 (stereo not drawn) 0.934
O=C(O)c1ccc(Cl)cc1Cl 0.987
Nc1ccc(S(=O)(=O)Nc2cnc3ccccc3n2)cc1 0.923
COC(=O)c1ccc(CNS(C)(=O)=O)cc1S(=O)(=O)NC(=O)Nc1nc(OC)cc(OC)n1 0.864
CC(C)(NC(=O)NCc1ccccc1Cl)c1ccccc1 1.12
CCC(C)Nc1nc(N)nc(Cl)n1 (stereo not drawn) 1.09
Cc1cccc(C)c1N(C(=O)CCl)C1CCOC1=O (stereo not drawn) 1.05
CC(C)(NC(=O)C(Br)C(C)(C)C)c1ccccc1 (stereo not drawn) 0.896
O=C(O)Cc1cccc2ccccc12 0.984
NC(Cn1cncn1)C(=O)O (stereo not drawn) 0.948
CCc1nc2ncnn2c(N)c1CCCCCC(=O)O.Cl 1.06
Cn1cc(C(=O)Nc2ccccc2-c2cc(F)c(F)c(F)c2)c(C(F)F)n1 0.832
